Calls of active or inactive are those of the source.
Tests used:
[1] = optical density shifts of acrAB sulA E. coli – strain DRC41, OD650, 48 h, E. coli filamentation inducer project, primary screen (AID 1152); conditions: higher = more signal, called active from +8 up or from −8 down;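 also: E. coli MC1000 strain DRC41 lacking acrAB efflux pump and sulA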
[2] = probe aLefty1 binding on compound microarray – biochemical, small-molecule microarray, 635/667 nm fluorescence, primary screen (AID 1153); conditions: higher = more signal;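 also: score merges spot fluorescence with signal-to-noise ratio from the scanned slide images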
[3] = plasmodial surface anion channel blockers, osmotic lysis – cell-based, P. falciparum Indochina, OD700, 1 h, primary screen (AID 1154); conditions: P. falciparum Indochina infected RBC osmotic lysis, higher = more signal, called active from +8 up or from −8 down
[4] = plasmodial surface anion channel blockers, osmotic lysis – cell-based, P. falciparum Indochina, OD700, 2 h, primary screen (AID 1155);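 also: lysis reports solute entry through the parasite surface anion channel PSAC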; conditions: P. falciparum Indochina infected erythrocytes, higher = more signal, called active from +8 up or from −8 down
[5] = changes in parasitized red cell lysis, either direction – P. falciparum Indochina, OD700, 3 h, PSAC antagonist project, primary screen (AID 1156); conditions: P. falciparum-infected erythrocytes, osmotic lysis, higher = more signal, called active from +8 up or from −8 down
[6] = plasmodial surface anion channel blockers, osmotic lysis – cell-based, P. falciparum Indochina, OD700, 18 h, primary screen (AID 1157); conditions: P. falciparum Indochina infected erythrocytes, osmotic lysis OD700, 18 h; higher = more signal, called active from +8 up or from −8 down
[7] = S6 kinase pathway phospho-S6 level changes – cell-based, A549, cytoblot, luminescence, serum-stimulated, primary screen (AID 1158); conditions: 5 h, higher = more signal;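 also: serum-stimulated A549 lung adenocarcinoma cells; signal is phosphorylated S6 detected by cytoblot immunostaining with HRP secondary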
[8] = target: NADPH oxidase 2 (Homo sapiens) (UniProt P04839); test: compounds shifting NOX2 Amplex Red fluorescence – cell-based, HEK293-NOX2, PMA-stimulated, NOX inhibitor project, primary screen (AID 1159); conditions: 45 min, higher = more signal, called active from +8 up or from −8 down; also: test concentration not given here
Sequence of NADPH oxidase 2 (Homo sapiens) (P04839 whole entry, looked up): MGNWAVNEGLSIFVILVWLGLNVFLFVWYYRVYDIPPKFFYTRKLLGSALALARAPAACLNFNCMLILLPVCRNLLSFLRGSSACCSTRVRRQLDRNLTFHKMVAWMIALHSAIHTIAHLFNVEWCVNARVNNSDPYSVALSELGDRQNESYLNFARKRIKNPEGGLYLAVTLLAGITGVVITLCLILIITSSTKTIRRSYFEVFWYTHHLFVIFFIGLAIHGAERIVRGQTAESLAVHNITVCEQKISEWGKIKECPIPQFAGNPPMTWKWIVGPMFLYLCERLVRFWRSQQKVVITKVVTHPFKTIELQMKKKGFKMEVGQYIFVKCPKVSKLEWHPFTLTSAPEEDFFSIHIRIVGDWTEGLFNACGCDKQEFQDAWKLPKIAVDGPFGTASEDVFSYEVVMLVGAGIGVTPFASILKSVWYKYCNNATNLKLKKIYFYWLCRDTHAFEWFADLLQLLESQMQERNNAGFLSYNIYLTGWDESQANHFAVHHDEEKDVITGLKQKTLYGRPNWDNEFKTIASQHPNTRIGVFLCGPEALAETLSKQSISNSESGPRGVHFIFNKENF

[9] = target: NADPH oxidase 4 (Homo sapiens) (UniProt Q9NPH5); test: compounds shifting NOX4 Amplex Red fluorescence – cell-based, HEK293-NOX4, tetracycline-induced, NOX inhibitor project, primary screen (AID 1160); conditions: HEK293-NOX4, Amplex Red H2O2 fluorescence, 45 min; higher = more signal, called active from +8 up or from −8 down
Sequence of NADPH oxidase 4 (Homo sapiens) (Q9NPH5 whole entry, looked up): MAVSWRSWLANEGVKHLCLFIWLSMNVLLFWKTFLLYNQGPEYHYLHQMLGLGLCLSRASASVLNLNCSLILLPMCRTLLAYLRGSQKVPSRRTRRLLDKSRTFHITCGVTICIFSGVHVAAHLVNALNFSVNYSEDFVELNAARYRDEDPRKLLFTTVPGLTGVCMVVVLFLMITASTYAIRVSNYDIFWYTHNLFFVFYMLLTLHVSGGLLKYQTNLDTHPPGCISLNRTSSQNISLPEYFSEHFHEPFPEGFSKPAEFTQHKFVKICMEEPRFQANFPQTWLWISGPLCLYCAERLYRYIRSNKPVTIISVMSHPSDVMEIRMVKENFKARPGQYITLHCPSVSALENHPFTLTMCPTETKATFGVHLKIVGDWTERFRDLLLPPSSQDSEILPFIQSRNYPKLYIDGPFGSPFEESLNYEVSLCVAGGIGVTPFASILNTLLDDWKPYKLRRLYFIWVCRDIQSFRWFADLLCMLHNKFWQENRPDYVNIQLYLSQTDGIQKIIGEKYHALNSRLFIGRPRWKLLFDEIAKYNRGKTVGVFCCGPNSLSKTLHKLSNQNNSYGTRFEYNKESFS

[10] = target: NADPH oxidase 5 (Homo sapiens) (UniProt Q96PH1); test: compounds shifting NOX5 Amplex Red fluorescence – cell-based, HEK293-NOX5, NOX inhibitor project, primary screen (AID 1161); conditions: HEK293-NOX5, ionomycin, 45 min, higher = more signal
Sequence of NADPH oxidase 5 (Homo sapiens) (Q96PH1 whole entry, looked up): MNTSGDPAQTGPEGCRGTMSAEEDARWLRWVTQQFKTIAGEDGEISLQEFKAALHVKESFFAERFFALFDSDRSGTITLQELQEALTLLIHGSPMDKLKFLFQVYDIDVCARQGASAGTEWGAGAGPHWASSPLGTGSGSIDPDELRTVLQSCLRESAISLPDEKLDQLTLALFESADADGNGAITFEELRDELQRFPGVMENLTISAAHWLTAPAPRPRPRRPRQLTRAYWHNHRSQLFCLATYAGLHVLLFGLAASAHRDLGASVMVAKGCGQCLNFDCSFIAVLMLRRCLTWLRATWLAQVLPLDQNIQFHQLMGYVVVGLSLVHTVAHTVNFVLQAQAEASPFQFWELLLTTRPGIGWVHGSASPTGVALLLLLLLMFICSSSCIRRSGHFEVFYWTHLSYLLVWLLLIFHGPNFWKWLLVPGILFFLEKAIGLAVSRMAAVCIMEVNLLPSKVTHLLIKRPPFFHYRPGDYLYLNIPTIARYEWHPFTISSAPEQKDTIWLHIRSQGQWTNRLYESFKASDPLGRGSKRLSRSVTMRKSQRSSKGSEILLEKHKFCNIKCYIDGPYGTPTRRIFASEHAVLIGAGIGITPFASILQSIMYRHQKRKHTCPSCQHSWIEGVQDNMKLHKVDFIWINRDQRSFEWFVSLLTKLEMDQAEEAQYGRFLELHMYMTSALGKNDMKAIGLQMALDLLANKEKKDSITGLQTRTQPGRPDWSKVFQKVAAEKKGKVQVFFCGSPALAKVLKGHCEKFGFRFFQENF

[11] = compound effects on lung adenocarcinoma cell viability – A549, calcein-AM fluorescence, 48 h, basal, profiling panel (AID 1162); conditions: higher = more signal; also: test concentration not given here
[12] = compound effects on differentiated 3T3-L1 adipocyte viability – cell-based, 3T3-L1 adipocytes, calcein-AM fluorescence, 48 h, basal, profiling panel (AID 1163); conditions: 3T3-L1 adipocytes viability, higher = more signal; also: test concentration not given here
[13] = compound effects on hepatocellular carcinoma cell viability – HepG2, calcein-AM fluorescence, 48 h, basal, profiling panel (AID 1164); conditions: higher = more signal; also: test concentration not given here
[14] = compound effects on multiple myeloma cell viability – MM1S, calcein-AM fluorescence, 48 h, basal, profiling panel (AID 1165); conditions: higher = more signal; also: test concentration not given here
[15] = calcein-AM signal in unstimulated myeloma cells – cell-based, calcein-AM fluorescence, 48 h, PK04 Diversity Set, profiling panel (AID 1166); conditions: RPMI8226 myeloma viability, higher = more signal;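 also: cells grown under basal conditions without added stimulus; test concentration not given here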
[16] = JC-1 mitochondrial signal, unstimulated HepG2 cells – cell-based, JC-1 fluorescence, 24 h, 100 nL compound, profiling panel (AID 1167); conditions: HepG2 mitochondrial potential, higher = more signal; also: test concentration not given here
[17] = JC-1 mitochondrial signal, unstimulated adipocytes – cell-based, JC-1 fluorescence, 3T3-L1 adipocytes, 24 h, 100 nL compound, profiling panel (AID 1168); conditions: JC-1 mitochondrial fluorescence, higher = more signal, called active from +8 up or from −8 down; also: test concentration not given here
[18] = JC-1 mitochondrial signal, unstimulated myeloma cells – cell-based, JC-1 fluorescence, RPMI8226, 24 h, 100 nL compound, profiling panel (AID 1169); conditions: JC-1 mitochondrial potential fluorescence, higher = more signal; also: test concentration not given here
[19] = JC-1 mitochondrial signal, unstimulated MM1S myeloma – cell-based, JC-1 fluorescence, 24 h, 100 nL compound, profiling panel (AID 1170); conditions: MM1S mitochondrial potential, higher = more signal; also: test concentration not given here
[20] = resazurin metabolic signal in A549 cells – cell-based, resazurin fluorescence, 24 h, PK04 Diversity Set, profiling panel (AID 1171); conditions: A549 viability, higher = more signal, called active from +8 up or from −8 down; also: test concentration not given here

SMILES | z-score [1] | composite z-score [2] | z-score [3] | z-score [4] | z-score [5] | z-score [6] | z-score [7] | z-score [8] | z-score [9] | z-score [10] | z-score [11] | z-score [12] | z-score [13] | z-score [14] | z-score [15] | z-score [16] | z-score [17] | z-score [18] | z-score [19] | z-score [20]
CCCN1C(=O)[C@]2(Cc3ccccc3)N=C(c3ccc(OCCCO)cc3)O[C@@H]2c2ccccc21 | 0.655 (inactive) | 0.268 | 34 (active) | 27.2 (active) | 1.25 (inactive) | 4.25 (inactive) | 1.56 | -2.25 (inactive) | 0.187 (inactive) | -1.27 | 0.0649 | 0.932 | -1.26 | -1.26 | -4.03 | 0.596 | 2.77 (inactive) | -1.21 | -1.1 | -0.593 (inactive)
CCCCN1CC=CC23O[C@@H]4C=CCOC(=O)[C@@H]4[C@H]2C(=O)N(CCCO)[C@@H]3C1=O (stereo not given in full) | 0.915 (inactive) | -0.0075 | -0.062 (inactive) | -0.921 (inactive) | 0.836 (inactive) | -1.43 (inactive) | 0.385 | 0.05 (inactive) | -0.101 (inactive) | -0.234 | -0.117 | 1.11 | -0.49 | 0.799 | -0.304 | -1.11 | 0.111 (inactive) | -0.702 | 0.797 | -1.28 (inactive)
COC(=O)[C@@]1(Cc2ccccc2)[C@H]2c3cc(C(=O)N4CCCC4)n(Cc4cc(F)cc5c4OCOC5)c3C[C@H]2CN1C(=O)c1ccccc1 | -1.14 (inactive) | 0.0752 | 2.98 (inactive) | 0.589 (inactive) | 0.804 (inactive) | 0.715 (inactive) | -0.163 | 0.768 (inactive) | 0.0378 (inactive) | -0.652 | -0.927 | -0.888 | 0.162 | 0.464 | -0.0133 | 3.48 | 0.0248 (inactive) | -0.0359 | -0.977 | -0.522 (inactive)
C=CCNC(=O)[C@@H]1[C@H]2C(=O)O[C@H](c3ccccc3)[C@H](c3ccccc3)N2[C@H](c2ccc(OCCO)cc2)[C@@]12C(=O)N(C(=O)OCCOC)c1ccc(C#CC3=CCCCC3)cc12 | -0.892 (inactive) | 0.173 | 6.2 (inactive) | 2.12 (inactive) | 0.669 (inactive) | 1.46 (inactive) | 0.0846 | 1.13 (inactive) | -0.0729 (inactive) | 1.69 | -0.549 | -0.354 | 0.0468 | -1.45 | -1.59 | -0.893 | -0.0381 (inactive) | -0.814 | -1.57 | -1.01 (inactive)
O=C(CS)NCCCCCCNC(=O)[C@@H]1C[C@@H]2C(=O)N3CCC[C@H]3C(=O)N2[C@@H]1c1cccc(OCCO)c1 | 1.89 (inactive) | 0.113 | 2.94 (inactive) | -0.677 (inactive) | 1.94 (inactive) | -1.78 (inactive) | 2.09 | 1.17 (inactive) | 0.87 (inactive) | 0.222 | 2.14 | 0.426 | 1.02 | 0.0848 | 0.449 | -0.151 | 0.193 (inactive) | 0.0158 | 0.111 | -0.659 (inactive)
COC(=O)C[C@H]1O[C@]2(C(=O)N(C)c3ccccc32)[C@@H](C)[C@@H]1[Si](C)(C)c1ccc(C)cc1 | 1.6 (inactive) | -0.0789 | 2.58 (inactive) | 0.894 (inactive) | 0.0094 (inactive) | 0.426 (inactive) | 0.559 | 0.626 (inactive) | 0.00059 (inactive) | -1.59 | -1.55 | 0.163 | -0.151 | -1.5 | -4.12 | -0.39 | 0.329 (inactive) | -0.991 | 0.413 | -0.447 (inactive)
COc1ccc([Si](C)(C)[C@H]2[C@H](CCn3cc([C@H](O)c4ccccc4)nn3)O[C@@]3(C(=O)N(Cc4ccc(N5CCC5=O)cc4)c4ccccc43)[C@@H]2C)cc1 | 0.503 (inactive) | 0.0341 | 30.5 (active) | 27.1 (active) | 1.25 (inactive) | 2.07 (inactive) | 0.436 | 0.923 (inactive) | 1.6 (inactive) | 2.22 | 0.399 | 1.19 | -0.541 | -0.695 | -0.412 | 0.411 | -0.391 (inactive) | -0.445 | -0.202 | -0.869 (inactive)
O=C1O[C@@H](c2ccccc2)[C@@H](c2ccccc2)N2[C@@H](c3ccc(O)cc3)[C@]3(C(=O)Nc4ccccc43)[C@@H](C(=O)Nc3nc4ccccc4s3)[C@H]12 | -0.198 (inactive) | -0.209 | 1.37 (inactive) | 2.29 (inactive) | -0.492 (inactive) | 1.82 (inactive) | -0.132 | 0.642 (inactive) | 0.0436 (inactive) | 0.933 | -2.07 | 0.353 | -1.49 | -3.37 | -4.55 | -3.64 | 0.169 (inactive) | -1.23 | -1.76 | -1.9 (inactive)
C=CCC(OC(C)=O)[C@@H]1[C@@H](N(Cc2cc3ccccc3o2)C(=O)c2ccc(C)cc2)c2cc(OCCCO)ccc2N1C(=O)Cc1ccc2ccccc2c1 (stereo not given in full) | 2.52 (inactive) | -0.103 | 1.49 (inactive) | 0.434 (inactive) | -0.884 (inactive) | 0.283 (inactive) | 0.866 | 0.597 (inactive) | 0.921 (inactive) | 2.32 | 2.34 | 0.133 | 1.18 | -0.623 | -0.802 | 3.42 | -0.577 (inactive) | 0.0031 | 0.718 | 1.65 (inactive)
